JMJD2C inh: blocks human GASC-1 demethylase activity. Q9H3R0. GST-JMJD2C(1-420) H3K9me3 demethylation, DELFIA europium. inhibition, % at 2.35 µM. 0.069% of 330,000 active. AID 2099;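 active = more than half of a compound's replicate wells show inhibition beyond 50%, single wells judged on their own value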;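 also: signal counts dimethyl H3K9 product captured on neutravidin plate; 0% = median of DMSO wells and 100% = 0.3 times that DMSO median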
M18AAP inhibitor: PfM18AAP enzyme inhibition | recombinant PfM18AAP, H-Glu-NHMec fluorogenic cleavage | inhibition, % at 7.35 µM | 1.2% of 290,000 active | AID 1822;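 active = inhibition above the campaign mean inhibition over all tested compounds plus 3 SD, cut at about 28% in these data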;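 also: 0% = plate median of test compound wells and 100% = 2 mM ZnCl2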
Exocytosis inh: blocks lytic granule exocytosis | inhibition, % at 10 µM | TALL-104 LAMP-1 surface exposure, flow cytometry; cells stimulated with thapsigargin and PMA | AID 651702 | 0.66% of 360,000 active;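 active = inhibition above about 55%, limit read from the data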
SMARCA2 act: activators of SMARCA2 function | 1% of 370,000 active | AID 652017 | activation, % at 9.1 µM | MG213 cells, MMTV-luciferase reporter, dexamethasone, overnight; in the data active = activation above about 7.8%;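 also: 0% = vehicle wells and 100% = reference activator wells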
beta cell repl: inducers of beta-cell replication in MIN6 cells. proliferation, % at 10 µM. MIN6 cells proliferation, ATPlite luminescence, 48 h; cells starved in 0.2% serum; 100% = growth in 10% serum. 0.29% of 330,000 active. AID 2380;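 active = compounds whose signal lies at least 3.5 SD above the mean of all wells on their plate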;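 also: 0% = DMSO-treated cells in low-serum medium and 100% = 10% serum control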
ALR H2O2 inh: inhibitors of human sulfhydryl oxidase ALR. P55789. inhibition, % (test concentration not listed). 3.8% of 290,000 active. purified ALR, DTT oxidation, H2O2 HRP-luminol luminescence;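 active = mean replicate inhibition above about 79%, with every replicate also reaching it, limit read from the data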
Target sequence (P55789 whole entry, looked up): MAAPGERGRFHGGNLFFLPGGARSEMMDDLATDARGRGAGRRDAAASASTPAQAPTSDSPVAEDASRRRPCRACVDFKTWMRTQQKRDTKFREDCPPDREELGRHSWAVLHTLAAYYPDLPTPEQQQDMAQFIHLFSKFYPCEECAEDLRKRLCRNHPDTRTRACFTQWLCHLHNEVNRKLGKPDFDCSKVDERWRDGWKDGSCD
Starred values were filed as active, the others as inactive; u = inconclusive; x = no result given. Rows were chosen to be rich in hits. Some 5.4% of all compounds tested hit in one or more screens of this group.

SMILES	JMJD2C inh	M18AAP inhibitor	Exocytosis inh	SMARCA2 act	beta cell repl	ALR H2O2 inh
Cc1ccc(C(=O)NCCCNC(=O)c2ccco2)cc1	6	-5	1	3	-3	-13
CCCCN(C=O)c1c(CC)nc2c(OCC(=O)c3ccc(F)cc3)cccn12	x	x	7	7.9*	x	x
CCOC(=O)N1CCN(C(=O)CCCCn2c(=S)[nH]c3ccsc3c2=O)CC1	-2	4	3	-3	-3	96*
O=c1c2c3nc4ccccc4nc3n(Cc3ccccc3)c2ncn1Cc1ccco1	x	-17	93*	2	x	x
Cc1occc1C(=O)NCc1cccc(CNC(=O)c2ccoc2C)c1	2	1	-2	x	-1	x
Cc1cc(SCc2ccc(Cl)cc2Cl)nc(=O)[nH]1	0	0	-1	-3	0	98*
C[C@H]1COc2cc(Br)ccc2S(=O)(=O)N1Cc1cn(Cc2ccc(Cl)cc2)nn1	x	x	x	-1	x	x
CCOc1ccc(Cl)cc1CNc1nnnn1C	4	-3	0	0	1	13
CCC(C)N(c1nc(C)nc2c1nnn2Cc1ccccc1)C(C)CC (configuration not stated)	x	x	x	0	x	x
C=CCN1CCc2cc(O)c(O)cc2C(c2ccccc2)C1 (configuration not stated)	16	x	1	-1	-8	98*
COC(=O)c1[nH]c2cc(OC)ccc2c1N=CN(C)C	-4	12	-8	-2	0	88*
CC(C)c1c(O)cc(-c2ccncc2)n(-c2ccc(Cl)cc2)c1=O	-2	-4	2	14*	0	6
COc1ccc(C2C=C(c3ccc(Br)s3)Nc3ncnn32)cc1OC (configuration not stated)	6	36*	x	x	1	6
Cc1nc2sc(C(c3ccco3)N3CCN(c4ccc(F)cc4)CC3)c(O)n2n1 (configuration not stated)	4	-2	1	0	3	94*
CCOC(=O)c1sc(-c2ccc(Br)cc2)cc1N	150	-6	6	3	-4	-1
CCN1/C(=C2/SC(=S)N(NC(C)=O)C2=O)Sc2ccc(OC)cc21	-3	3	3	-1	-1	67
S=c1[nH]nc2n1CCCN2	14	6	0	-1	0	95*
COCCCOc1ccnc(CS(=O)c2nc3ccccc3[nH]2)c1C (configuration not stated)	11	31*	0	-2	0	-48
COC(=O)[C@]12C[C@H](CC(=O)N3CCC(c4ccccc4)CC3)C(=O)N(Cc3cccc4ccccc34)C1=C[C@H](C1CCCC1)O[C@@H]2C	x	x	x	-4	x	x
CC(Cl)C(=O)N1CCC(C(=O)NC2CCCc3ccccc32)CC1 (configuration not stated)	x	x	x	3	x	x
N#C/C(=N\Nc1ccccc1)C(=N)N1CCCCCC1	-13	-7	-7	2	-3	4
CN(c1ccc(NC(=O)CCc2cn(Cc3ccc(Br)cc3)c3ccccc23)cc1)c1ccccn1	x	x	x	-3	x	x
S=c1[nH]nc(-c2ccc3ccccc3n2)n1-c1ccc2c(c1)OCCO2	-8	8	4	0	0	90*
O=C(Nc1nc(-c2cccs2)cs1)c1ccc(Cl)s1	27	0	1	0	-8	97*
CC(Oc1ccc(Cl)cc1)C(=O)NNC(=S)NC(=O)c1ccco1 (configuration not stated)	0	18	-4	-3	-4	98*
SMILES	JMJD2C inh	M18AAP inhibitor	Exocytosis inh	SMARCA2 act	beta cell repl	ALR H2O2 inh
CCc1c(C)c2cc(Cl)c(O)c(CN3CCCCC3)c2oc1=O	-26	4	-1	-4	0	98*
O=C(O)c1ccc2ncsc2c1	-2	62*	3	1	0	u
COc1ccc(NC2CCCN(C(=O)CN3CCOC3=O)C2)cc1OC (configuration not stated)	-8	4	-11	4	-2	100*
CSc1ccc(Cl)c(C(=O)N(C)CC(=O)Nc2ccc(N3CCOCC3)cc2)c1	-2	x	-3	0	-1	89*
COc1ccc(C/C(C)=N/Nc2nc(C)cc(=O)[nH]2)cc1	-2	31*	7	0	3	2
O=[N+]([O-])c1cccc(-c2nnc3ccc4ccccc4n23)c1	8	3	7	1	3	-9
CC1=CC(=Nc2c(C)n(C)n(-c3ccccc3)c2=O)C=C(C)C1=O	-10	1	1	-3	-6	99*
COc1cc(-c2c(C#N)c(N)nc3c2c(C)nn3-c2ccc(C)c(C)c2)cc(OC)c1OC	-10	1	-2	-1	-5	-1
C=CCN(CC#Cc1ccc(C(F)(F)F)cc1)CC=C	x	x	x	-1	x	x
COC(=O)c1ccc2nc(-c3ccc(C)cc3)c(CC(C)(C)C)n2c1	x	x	x	-1	x	x
N/C(=N\OC(=O)Cc1ccc([N+](=O)[O-])cc1)c1cccc(Br)c1	2	2	-5	-1	-3	99*
CCCCNC(=O)C[C@H]1C[C@@]2(C(=O)OC)C(=C[C@H](COCc3ccccc3)O[C@@H]2C)N(CCC2=CCCCC2)C1=O	x	x	x	-2	x	x
COCc1[nH]nc2c1C(c1ccccc1)N(Cc1ccccc1)C2=O (configuration not stated)	x	x	x	6	x	x
COc1ccc(-c2nc(CSCC(=O)NCc3ccc4c(c3)OCO4)c(C)o2)cc1	3	1	-1	-3	3	-5
O=C(CN1CCOCC1)Nc1ccccc1F	-6	-5	0	1	2	2
COc1ccc(/C=N/Nc2nncn2N)cc1Br	7	28*	18	-7	0	x
Cc1noc(NS(=O)(=O)c2ccc(NC(=O)CSc3nc4ccccc4s3)cc2)c1C	9	-11	-2	1	-3	99*
O=c1c(Cl)c(O)c2cccc3c4ccccc4n1c23	-1	-2	-6	-1	-1	99*
COc1ccc(C(=O)N2CCCC(Nc3ccc(F)cc3)C2)c(OC)c1 (configuration not stated)	1	-6	20	0	7	98*
O=C(NNC(=O)c1cc2ccccc2cc1O)c1cccs1	-28	29*	15	1	-2	-7
Cc1cccc(NC(=S)NCc2ccccn2)c1	-19	4	-6	0	-3	5
Cc1ccc(C(=O)C2CCN(CC(=O)N(C)C3CCCCC3)CC2)cc1	x	x	x	-7	x	x
COc1ccc(N(C)S(=O)(=O)c2cccc(C(=O)Nc3nc(C)cs3)c2)cc1	-8	x	-1	-3	-5	97*
COc1ccc(OC)c(NC(=O)/C=C/c2ccccc2[N+](=O)[O-])c1	2	8	5	-2	-1	5
Cc1cccc(-c2nc(CS(=O)CC(=O)N3CCCCC3)c(C)o2)c1 (configuration not stated)	-3	0	-3	-3	0	100*

Screening results from PubChem.
